According to PubChem BioAssay (NCATS):
Inconclusive results are not listed. A call without a number means that no potency is given here. Unmarked numbers belong to inactive results. Activity calls are given as the source filed them. The call rests on the fitted dose curve; in most records, active means well fitted curve in the direction sought with a large enough effect; inconclusive means small, poorly fitted or top-dose-only effect, or another doubt; inactive means no such curve, though single readings can be large; an effect the other way counts as inactive or inconclusive.

Assays:
[1] = molecular target: ATP-dependent 6-phosphofructokinase (Trypanosoma brucei brucei) (UniProt O15648); assay: qHTS Assay to Find Inhibitors of T. brucei phosphofructokinase: hit validation (AID 492961);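 further: luminescence reports ADP formed as PFK phosphorylates fructose-6-phosphate with ATP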
Chain of ATP-dependent 6-phosphofructokinase (Trypanosoma brucei brucei) (O15648 whole entry, looked up): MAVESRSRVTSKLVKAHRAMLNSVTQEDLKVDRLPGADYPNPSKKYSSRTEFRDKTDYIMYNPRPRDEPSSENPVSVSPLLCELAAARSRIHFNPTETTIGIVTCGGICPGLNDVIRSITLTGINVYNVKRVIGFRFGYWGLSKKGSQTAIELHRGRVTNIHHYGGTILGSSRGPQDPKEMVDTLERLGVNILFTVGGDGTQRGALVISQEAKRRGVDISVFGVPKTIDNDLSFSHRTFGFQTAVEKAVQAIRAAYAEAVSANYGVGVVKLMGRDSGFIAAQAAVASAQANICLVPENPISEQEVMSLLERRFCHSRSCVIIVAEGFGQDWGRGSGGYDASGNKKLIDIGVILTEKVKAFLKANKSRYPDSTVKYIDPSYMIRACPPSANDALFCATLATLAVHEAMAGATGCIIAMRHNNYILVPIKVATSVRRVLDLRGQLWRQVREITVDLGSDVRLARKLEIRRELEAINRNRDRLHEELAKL
Outline: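 Compounds titrated; %activity normalized to 0x and 1x enzyme controls, curve-fitted. Readout: ADP-Glo luminescence after 45 min room-temperature reaction of 1.25 nM PFK, 0.1 mM ATP, 0.5 mM F6P, pH 8.0.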

[2] = molecular target: Ubiquitin carboxyl-terminal hydrolase 1 (Homo sapiens) (UniProt O94782); assay: Inhibitors of USP1/UAF1: Pilot qHTS (AID 504865); further: potency means the concentration at half of the fitted maximal effect; nearly all actives have a fitted effect of over 35% in size
Chain of Ubiquitin carboxyl-terminal hydrolase 1 (Homo sapiens) (O94782 whole entry, looked up): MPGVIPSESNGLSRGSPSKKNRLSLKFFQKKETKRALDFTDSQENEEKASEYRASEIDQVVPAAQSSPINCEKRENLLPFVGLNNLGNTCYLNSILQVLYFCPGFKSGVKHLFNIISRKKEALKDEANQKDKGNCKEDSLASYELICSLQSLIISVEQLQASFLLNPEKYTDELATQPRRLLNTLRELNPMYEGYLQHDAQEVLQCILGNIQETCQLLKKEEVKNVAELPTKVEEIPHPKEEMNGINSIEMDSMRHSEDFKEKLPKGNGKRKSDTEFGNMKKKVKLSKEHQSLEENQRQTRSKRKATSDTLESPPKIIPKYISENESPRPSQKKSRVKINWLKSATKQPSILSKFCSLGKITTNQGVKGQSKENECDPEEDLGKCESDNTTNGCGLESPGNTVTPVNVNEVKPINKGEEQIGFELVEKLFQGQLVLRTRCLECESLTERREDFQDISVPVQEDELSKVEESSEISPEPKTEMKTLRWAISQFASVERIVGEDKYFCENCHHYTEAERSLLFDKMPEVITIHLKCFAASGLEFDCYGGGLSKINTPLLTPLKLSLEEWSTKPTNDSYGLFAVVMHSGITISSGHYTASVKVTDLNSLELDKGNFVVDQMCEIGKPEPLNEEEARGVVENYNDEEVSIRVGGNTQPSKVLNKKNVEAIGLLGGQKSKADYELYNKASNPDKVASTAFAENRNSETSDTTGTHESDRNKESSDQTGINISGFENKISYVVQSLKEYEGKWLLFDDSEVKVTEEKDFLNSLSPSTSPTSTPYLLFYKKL
Outline: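 Kinetic fluorescence assay: 1nM USP1/UAF1, 15 min compound preincubation, then 150nM Ub-Rho; 480/540 nm.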

[3] = molecular target: Luciferin 4-monooxygenase (Photinus pyralis) (UniProt P08659); assay: Biochemical firefly luciferase enzyme assay for NPC (AID 624030); further: potency means the concentration at half of the fitted maximal effect; nearly all actives have a fitted effect of over 70% in size
Chain of Luciferin 4-monooxygenase (Photinus pyralis) (P08659 whole entry, looked up): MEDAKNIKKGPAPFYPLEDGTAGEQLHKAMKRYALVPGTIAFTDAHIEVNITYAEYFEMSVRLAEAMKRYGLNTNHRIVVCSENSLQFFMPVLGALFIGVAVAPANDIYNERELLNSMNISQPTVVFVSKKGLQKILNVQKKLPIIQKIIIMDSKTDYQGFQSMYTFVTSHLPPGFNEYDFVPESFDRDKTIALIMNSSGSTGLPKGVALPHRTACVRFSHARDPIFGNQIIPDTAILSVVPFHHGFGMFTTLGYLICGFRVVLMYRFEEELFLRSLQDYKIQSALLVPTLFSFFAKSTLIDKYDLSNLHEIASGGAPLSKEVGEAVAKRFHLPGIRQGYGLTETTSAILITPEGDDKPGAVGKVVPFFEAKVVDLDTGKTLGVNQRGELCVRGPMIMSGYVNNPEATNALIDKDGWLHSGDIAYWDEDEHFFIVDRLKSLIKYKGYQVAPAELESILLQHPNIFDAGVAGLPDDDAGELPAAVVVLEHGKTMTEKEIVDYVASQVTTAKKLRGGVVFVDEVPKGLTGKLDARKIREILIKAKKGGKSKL
Outline: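 Purified P. pyralis luciferase at 10 nM in 50 mM Tris Acetate (final), luminescence read within 5 minutes of enzyme addition to compounds. Activity normalised to PTC124 versus DMSO; concentration-response curves classed by r2, magnitude and activity.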

[4] = S16 Schwann cell viability assay (CellTiter-Glo assay) (AID 624031);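 further: native untransfected S16 rat Schwann cells; cellular ATP luminescence as a viability measure; nearly all actives have a fitted effect of over 70% in size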
Outline: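 Concentration-effect curves come from CellTiter-Glo luminescence of S16 rat Schwann cells after 24 h compound exposure. Each reading was normalized to DMSO wells (0%) and wells without cells, and curves were ranked by r2 and response magnitude.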

[5] = S16 Schwann cell PMP22 intronic element firefly luciferase assay (AID 624032); further: nearly all actives have a fitted effect of over 30% in size
Outline: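 Rat S16 Schwann cells stably carrying firefly luciferase driven by a PMP22 intronic element, in 10% FBS, treated 24 h at 37 C. ONE-Glo luminescence normalized to PTC124 control and DMSO (0%); curves classed by r2, magnitude and activity.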

[6] = molecular target: Furin (Homo sapiens) (UniProt P09958); assay: Furin counterscreen qHTS for Zika virus inhibitors (AID 1347149); further: potency means the concentration at half of the fitted maximal effect; nearly all actives have a fitted effect of over 70% in size
Chain of Furin (Homo sapiens) (P09958 whole entry, looked up): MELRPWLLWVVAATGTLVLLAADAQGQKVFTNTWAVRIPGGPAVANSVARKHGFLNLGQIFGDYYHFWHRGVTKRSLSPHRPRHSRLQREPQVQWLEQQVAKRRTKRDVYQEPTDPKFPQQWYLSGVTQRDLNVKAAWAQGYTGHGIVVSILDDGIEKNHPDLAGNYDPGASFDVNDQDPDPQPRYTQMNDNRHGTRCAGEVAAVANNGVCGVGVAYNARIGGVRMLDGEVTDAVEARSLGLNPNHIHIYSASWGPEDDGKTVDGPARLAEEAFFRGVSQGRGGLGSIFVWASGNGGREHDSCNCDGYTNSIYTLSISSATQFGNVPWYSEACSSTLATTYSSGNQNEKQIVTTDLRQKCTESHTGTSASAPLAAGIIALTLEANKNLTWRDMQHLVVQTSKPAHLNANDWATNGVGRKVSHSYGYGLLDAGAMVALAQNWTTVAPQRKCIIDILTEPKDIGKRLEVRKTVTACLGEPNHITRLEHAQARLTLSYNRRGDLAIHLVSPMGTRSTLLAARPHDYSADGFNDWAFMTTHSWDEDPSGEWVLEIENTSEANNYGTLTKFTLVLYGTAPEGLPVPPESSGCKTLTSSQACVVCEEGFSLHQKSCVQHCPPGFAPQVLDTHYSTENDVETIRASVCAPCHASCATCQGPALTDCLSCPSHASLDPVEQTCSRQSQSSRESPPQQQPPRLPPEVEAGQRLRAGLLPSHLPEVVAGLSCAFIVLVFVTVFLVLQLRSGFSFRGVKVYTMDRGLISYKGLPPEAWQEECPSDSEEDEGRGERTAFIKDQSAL
Outline: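 Fluorogenic cleavage of BOC-RVRR-AMC (2 microM final, Km ~15 µM) was monitored (ex 340, em 450 nm) at 37C after 15 min RT preincubation of 5 nM furin with compounds in HEPES pH 7.0 buffer with CaCl2 and Triton X-100. Percent inhibition was fitted to a 4-parameter Hill curve.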

[7] = Confirmatory screen GU Rhodamine qHTS for Zika virus inhibitors qHTS (AID 1347157); further: potency means the concentration at half of the fitted maximal effect; nearly all actives have a fitted effect of over 70% in size
Outline: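 Noncovalent NS2B hydrophilic domain/NS3 protease complex (25 nM final) in 10 mM Tris-HCl pH 8.0, 0.01% Tween 20, preincubated 15 min with compounds (up to 114 microM), then 1.5 microM Rhodamine110 substrate. Fluorescence change over 15 min fitted to 4-parameter Hill.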

[8] = Tertiary RLuc qRT-PCR qHTS assay for Zika virus inhibitors (AID 1347169); further: top concentration of the series differs between compounds; nearly all actives have a fitted effect of over 55% in size
Outline: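 Orthogonal cell-based infection assay using recombinant ZIKV-RLuc (Cambodian) in Vero cells; compound added prior to virus at MOI 1-2. Incubation lasts 48-72 hrs at 37 degrees C before live-cell Renilla substrate is added and luminescence measured.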

[9] = qHTS profiling for inhibitors of Plasmodium falciparum proliferation (AID 504749); further: nearly all actives have a fitted effect of over 60% in size; settings: P. falciparum in erythrocytes, SYBR Green DNA, 72 h, at 28.7 µM (top of the series)
Outline: (§1)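 Readout was DNA-dye fluorescence from lysed cultures, ex 485/em 535 nm. Parasitized red cells had grown 72 h with compound; data scaled between 0.29 uM artemisinin and DMSO wells and corrected using vehicle-only plates.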

[10] = tested on: 3D7; assay: as above; settings: P. falciparum in erythrocytes, SYBR Green DNA, 72 h; series mostly up to 28.7 µM
Outline: as §1

[11] = tested on: AA1029; assay: as above; settings: P. falciparum in erythrocytes, SYBR Green DNA, 72 h; series mostly up to 28.7 µM
Outline: as §1

[12] = tested on: AS120; assay: as above; settings: P. falciparum in erythrocytes, SYBR Green DNA, 72 h; series mostly up to 28.7 µM
Outline: as §1

[13] = tested on: ATS189; assay: as above; settings: P. falciparum in erythrocytes, SYBR Green DNA, 72 h; series mostly up to 28.7 µM
Outline: as §1

[14] = tested on: ATS95; assay: as above; settings: P. falciparum in erythrocytes, SYBR Green DNA, 72 h; series mostly up to 28.7 µM
Outline: as §1

[15] = tested on: C2A; assay: as above; settings: P. falciparum in erythrocytes, SYBR Green DNA, 72 h; series mostly up to 28.7 µM
Outline: as §1

[16] = tested on: CP185; assay: as above; settings: P. falciparum in erythrocytes, SYBR Green DNA, 72 h; series mostly up to 28.7 µM
Outline: as §1

[17] = tested on: CP191; assay: as above; settings: P. falciparum in erythrocytes, SYBR Green DNA, 72 h; series mostly up to 28.7 µM
Outline: as §1

[18] = tested on: CP192; assay: as above; settings: P. falciparum in erythrocytes, SYBR Green DNA, 72 h; series mostly up to 28.7 µM
Outline: as §1

[19] = tested on: CP194; assay: as above; settings: P. falciparum in erythrocytes, SYBR Green DNA, 72 h; series mostly up to 28.7 µM
Outline: as §1

[20] = tested on: CP201; assay: as above; settings: P. falciparum in erythrocytes, SYBR Green DNA, 72 h; series mostly up to 28.7 µM
Outline: as §1

[21] = tested on: CP211; assay: as above; settings: P. falciparum in erythrocytes, SYBR Green DNA, 72 h; series mostly up to 28.7 µM
Outline: as §1

[22] = tested on: CP217; assay: as above; settings: P. falciparum in erythrocytes, SYBR Green DNA, 72 h; series mostly up to 28.7 µM
Outline: as §1

[23] = tested on: CP237; assay: as above; settings: P. falciparum in erythrocytes, SYBR Green DNA, 72 h; series mostly up to 28.7 µM
Outline: as §1

[24] = tested on: CP238; assay: as above; settings: P. falciparum in erythrocytes, SYBR Green DNA, 72 h; series mostly up to 28.7 µM
Outline: as §1

[25] = tested on: CP250; assay: as above; settings: P. falciparum in erythrocytes, SYBR Green DNA, 72 h; series mostly up to 28.7 µM
Outline: as §1

[26] = tested on: CP252; assay: as above; settings: P. falciparum in erythrocytes, SYBR Green DNA, 72 h; series mostly up to 28.7 µM
Outline: as §1

[27] = tested on: CP256; assay: as above; settings: P. falciparum in erythrocytes, SYBR Green DNA, 72 h; series mostly up to 28.7 µM
Outline: as §1

[28] = tested on: CP260; assay: as above; settings: P. falciparum in erythrocytes, SYBR Green DNA, 72 h; series mostly up to 28.7 µM
Outline: as §1

[29] = tested on: CP262; assay: as above; settings: P. falciparum in erythrocytes, SYBR Green DNA, 72 h; series mostly up to 28.7 µM
Outline: as §1

[30] = tested on: CP265; assay: as above; settings: P. falciparum in erythrocytes, SYBR Green DNA, 72 h; series mostly up to 28.7 µM
Outline: as §1

[31] = tested on: CP266; assay: as above; settings: P. falciparum in erythrocytes, SYBR Green DNA, 72 h; series mostly up to 28.7 µM
Outline: as §1

[32] = tested on: CP268; assay: as above; settings: P. falciparum in erythrocytes, SYBR Green DNA, 72 h; series mostly up to 28.7 µM
Outline: as §1

[33] = tested on: CP269; assay: as above; settings: P. falciparum in erythrocytes, SYBR Green DNA, 72 h; series mostly up to 28.7 µM
Outline: as §1

[34] = tested on: CP286; assay: as above; settings: P. falciparum in erythrocytes, SYBR Green DNA, 72 h; series mostly up to 28.7 µM
Outline: as §1

[35] = tested on: CP291; assay: as above; settings: P. falciparum in erythrocytes, SYBR Green DNA, 72 h; series mostly up to 28.7 µM
Outline: as §1

[36] = tested on: CP297; assay: as above; settings: P. falciparum in erythrocytes, SYBR Green DNA, 72 h; series mostly up to 28.7 µM
Outline: as §1

[37] = tested on: CP305; assay: as above; settings: P. falciparum in erythrocytes, SYBR Green DNA, 72 h; series mostly up to 28.7 µM
Outline: as §1

[38] = tested on: CP315; assay: as above; settings: P. falciparum in erythrocytes, SYBR Green DNA, 72 h; series mostly up to 28.7 µM
Outline: as §1

[39] = tested on: CP325; assay: as above; settings: P. falciparum in erythrocytes, SYBR Green DNA, 72 h; series mostly up to 28.7 µM
Outline: as §1

[40] = tested on: CP329; assay: as above; settings: P. falciparum in erythrocytes, SYBR Green DNA, 72 h; series mostly up to 28.7 µM
Outline: as §1

[41] = tested on: CP335; assay: as above; settings: P. falciparum in erythrocytes, SYBR Green DNA, 72 h; series mostly up to 28.7 µM
Outline: as §1

[42] = tested on: DFO2036; assay: as above; settings: P. falciparum in erythrocytes, SYBR Green DNA, 72 h; series mostly up to 28.7 µM
Outline: as §1

[43] = tested on: DIV14; assay: as above; settings: P. falciparum in erythrocytes, SYBR Green DNA, 72 h; series mostly up to 28.7 µM
Outline: as §1

[44] = tested on: DIV17; assay: as above; settings: P. falciparum in erythrocytes, SYBR Green DNA, 72 h; series mostly up to 28.7 µM
Outline: as §1

[45] = tested on: DIV30; assay: as above; settings: P. falciparum in erythrocytes, SYBR Green DNA, 72 h; series mostly up to 28.7 µM
Outline: as §1

[46] = tested on: ECU; assay: as above; settings: P. falciparum in erythrocytes, SYBR Green DNA, 72 h; series mostly up to 28.7 µM
Outline: as §1

[47] = tested on: FAB9; assay: as above; settings: P. falciparum in erythrocytes, SYBR Green DNA, 72 h; series mostly up to 28.7 µM
Outline: as §1

[48] = tested on: GB4; assay: as above; settings: P. falciparum in erythrocytes, SYBR Green DNA, 72 h; series mostly up to 28.7 µM
Outline: as §1

[49] = tested on: JCK; assay: as above; settings: P. falciparum in erythrocytes, SYBR Green DNA, 72 h; series mostly up to 28.7 µM
Outline: as §1

[50] = tested on: N140; assay: as above; settings: P. falciparum in erythrocytes, SYBR Green DNA, 72 h; series mostly up to 28.7 µM
Outline: as §1

[51] = tested on: P93_24; assay: as above; settings: P. falciparum in erythrocytes, SYBR Green DNA, 72 h; series mostly up to 28.7 µM
Outline: as §1

[52] = tested on: P94_40; assay: as above; settings: P. falciparum in erythrocytes, SYBR Green DNA, 72 h; series mostly up to 28.7 µM
Outline: as §1

[53] = tested on: PAD; assay: as above; settings: P. falciparum in erythrocytes, SYBR Green DNA, 72 h; series mostly up to 28.7 µM
Outline: as §1

[54] = tested on: PC15; assay: as above; settings: P. falciparum in erythrocytes, SYBR Green DNA, 72 h; series mostly up to 28.7 µM
Outline: as §1

[55] = tested on: PC26; assay: as above; settings: P. falciparum in erythrocytes, SYBR Green DNA, 72 h; series mostly up to 28.7 µM
Outline: as §1

[56] = tested on: PC49; assay: as above; settings: P. falciparum in erythrocytes, SYBR Green DNA, 72 h; series mostly up to 28.7 µM
Outline: as §1

[57] = tested on: SC27B; assay: as above; settings: P. falciparum in erythrocytes, SYBR Green DNA, 72 h; series mostly up to 28.7 µM
Outline: as §1

[58] = tested on: TAB109; assay: as above; settings: P. falciparum in erythrocytes, SYBR Green DNA, 72 h; series mostly up to 28.7 µM
Outline: as §1

[59] = tested on: TAB113; assay: as above; settings: P. falciparum in erythrocytes, SYBR Green DNA, 72 h; series mostly up to 28.7 µM
Outline: as §1

[60] = tested on: TAB165; assay: as above; settings: P. falciparum in erythrocytes, SYBR Green DNA, 72 h; series mostly up to 28.7 µM
Outline: as §1

CC(C)(O)c1ccccc1CC[C@H](SCC1(CC(=O)O)CC1)c1cccc(/C=C/c2ccc3ccc(Cl)cc3n2)c1
outcome [1]: inactive
Potency [2]: 39.8 µM (active)
Potency [3]: 11.4 µM (active)
outcome [4]: inactive
Potency [5]: inactive
Potency [6]: 52.7 µM (active)
Potency [7]: 11.2 µM (active)
Potency [8]: inactive
activity, negative = inhibition ([9]; parasite line A): -2.01%
activity, negative = inhibition ([9]; parasite line B): -18.3%
Potency [10]: inactive
Potency [11]: inactive
Potency [12]: inactive
Potency [13]: inactive
Potency [14]: inactive
Potency [15]: inactive
Potency [16]: inactive
Potency [17]: inactive
Potency [18]: inactive
Potency [19]: inactive
Potency [20]: inactive
Potency [21]: inactive
Potency [22]: inactive
Potency [23]: inactive
Potency [24]: inactive
Potency [25]: inactive
Potency [26]: inactive
Potency [27]: inactive
Potency [28]: inactive
Potency [29]: inactive
Potency [30]: inactive
Potency [31]: inactive
Potency [32]: inactive
Potency [33]: inactive
Potency [34]: inactive
Potency [35]: inactive
Potency [36]: inactive
Potency [37]: inactive
Potency [38]: inactive
Potency [39]: inactive
Potency [40]: inactive
Potency [41]: inactive
Potency [42]: inactive
Potency [43]: inactive
Potency [44]: inactive
Potency [45]: inactive
Potency [46]: inactive
Potency [47]: inactive
Potency [48]: inactive
Potency [49]: inactive
Potency [50]: inactive
Potency [51]: inactive
Potency [52]: inactive
Potency [53]: inactive
Potency [54]: inactive
Potency [55]: inactive
Potency [56]: inactive
Potency [57]: inactive
Potency [58]: inactive
Potency [59]: inactive
Potency [60]: inactive
